In the library only some 1.9% were active in any assay of this set; here they are far more common.
Yeast superoxide: lowers age-related superoxide in aged yeast cells | S. cerevisiae aged cells, superoxide DHE fluorescence; hits give low values | superoxide response (% of plate mean), % at 10 µM | hit rate 0.18% among 330,000;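 active = superoxide response under a set limit, about three screen SD below normal, cut at about 65% in these data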;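 note: yeast aged for seven days with compound at 30 °C before DHE staining; 100% = average MFI of all compound-treated wells on the plate with controls excluded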
LANA-H2A inh: blocks KSHV LANA binding to histone H2A/H2B | Q9QR71 | cell-free LANA-H2A/H2B peptide, fluorescence polarization | inhibition, % (no concentration beside the values) | hit rate 0.6% among 320,000 | AID 2629; in the data active = inhibition mostly above about 10%, no sharp cut-off; inactive = mostly below about 6.7%
GLD-1 TGE inh: GLD-1-TGE RNA interaction inhibition (C. elegans); Q17339; purified GLD-1 + fluorescein TGE RNA, fluorescence polarization; inhibition, % at 5.96 µM; hit rate 0.44% among 320,000; AID 2280;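 active = percent inhibition above a per-plate cutoff, the plate mean of test compounds plus 3 SD, cut at about 30% in these data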;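 note: 0% = DMSO wells with GLD-1 and probe and 100% = wells lacking GLD-1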
MCL1 BIM primary: inhibitors of human MCL1 binding to BIM-BH3 peptide; GST-MCL1 / FITC-Bim-BH3 fluorescence polarization; Q07820; AID 2057; inhibition, % at 10.9 µM; hit rate 0.68% among 320,000;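 active = inhibition above the mean inhibition of all tested compounds plus 3 SD, set per campaign, cut at about 40% in these data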;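 note: 0% = DMSO wells and 100% = unlabeled Bim-BH3 peptide control; higher means more loss of mP so more displacement of Bim peptide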
Bcl-xL primary: blocks human Bcl-xL binding to Bim BH3 peptide | GST-Bcl-xL / FITC-Bim BH3 peptide fluorescence polarization | hit rate 0.7% among 320,000 | Q07817 | inhibition, % at 10.9 µM | AID 2129;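 active = inhibition above the mean of all tested compounds plus 3 SD, cutoff set per campaign, cut at about 30% in these data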;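 note: 0% = DMSO wells and 100% = unlabeled Bim-BH3 peptide competitor; inhibitors lower millipolarization by displacing the labeled peptide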
Target sequence (Q07817 whole entry, looked up): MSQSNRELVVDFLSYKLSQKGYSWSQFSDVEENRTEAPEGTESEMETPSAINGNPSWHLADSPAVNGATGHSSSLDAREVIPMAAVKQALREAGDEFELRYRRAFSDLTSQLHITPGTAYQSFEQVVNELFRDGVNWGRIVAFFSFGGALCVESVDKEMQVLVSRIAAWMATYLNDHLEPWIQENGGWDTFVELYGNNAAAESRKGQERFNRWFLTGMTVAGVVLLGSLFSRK
MEX-5 binding: C. elegans MEX-5 TCR-2 RNA binding activity | activity score (negative = inhibition of binding), % at 10 µM | hit rate 0.38% among 300,000 | MEX-5/FITC-TCR2 RNA binding, fluorescence polarization; hits give low values;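 active = inhibition past about -25% in most replicates, and total fluorescence under double the plate's negative control median, limit read from the data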;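 note: 0% = DMSO and -100% = 5 µM competing unlabeled TCR2 RNA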
Superoxide pick: yeast aging superoxide inhibition, cherry pick confirmation; hit rate 1% among 850; superoxide response (% of plate), % at 10 µM; AID 434994; shares compounds with Yeast superoxide; S. cerevisiae aging, superoxide DHE fluorescence; hits give low values;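 active = superoxide signal below 65% of the plate average of sample wells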;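 note: cells aged with compound for 7 days at 30 degrees C before staining; 100% equals mean DHE fluorescence of all compound wells on the plate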
DHE counter: compound alters DHE oxidation or fluorescence in yeast | shares compounds with Yeast superoxide | S. cerevisiae BY4741, flow cytometry; hits give low values | fluorescence response, % at 10 µM | 850 tested, under 10 active;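 active = fluorescence response below 15%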;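 note: percent of the mean fluorescence averaged over all compound wells on the plate; lower means stronger quenching of DHE signal or ROS scavenging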
The depositor's hits bear a star.

For CCOC(=O)C1CCN(C(=O)COc2ccc(C(=O)c3ccccc3)cc2)CC1 the results were Yeast superoxide 63.5*, LANA-H2A inh -1.5, GLD-1 TGE inh -6.0, Superoxide pick 93.7 and DHE counter 91.6.
Screening CC(=O)c1ccccc1NC(=O)CCCNC(=O)c1ccc(Cl)cc1 returned Yeast superoxide 87.4, LANA-H2A inh 1.7, GLD-1 TGE inh -1.4, MCL1 BIM primary 1.7, Bcl-xL primary 1.0 and MEX-5 binding -1.0.
CCN(CC)S(=O)(=O)c1ccc(N2CCOCC2)c(NC(=O)c2[nH]c(C)c(C(C)=O)c2C)c1 was read as Yeast superoxide 86.0, LANA-H2A inh -5.0 and GLD-1 TGE inh 1.3.
Screening COc1ccc(CC(=O)Nc2cc(Cl)ccc2C(=O)O)cc1 returned Yeast superoxide 125.1, LANA-H2A inh 1.5, GLD-1 TGE inh -2.8, MCL1 BIM primary 0.8, Bcl-xL primary 4.6 and MEX-5 binding -1.7.
Screening Cc1ccccc1OCC(=O)Nc1nnc(-c2ccncc2)s1 returned Yeast superoxide 94.7, LANA-H2A inh -1.1, GLD-1 TGE inh 4.8, MCL1 BIM primary 1.1, Bcl-xL primary 0.9 and MEX-5 binding -7.2.
CCN(CC(=O)Nc1ccccc1OC)C(=O)CC1CCCC1 was read as Yeast superoxide 85.5, LANA-H2A inh 2.6 and GLD-1 TGE inh 7.7.
For CCOc1ccccc1NC(=O)COC(=O)C(CC(C)C)N1C(=O)C2CC=CCC2C1=O (stereo unspecified) the results were Yeast superoxide 65.1*, LANA-H2A inh 4.3, GLD-1 TGE inh 3.2, MCL1 BIM primary 4.9, Bcl-xL primary 3.1, MEX-5 binding -2.4, Superoxide pick 110.7 and DHE counter 88.8.
`COc1ccc(-n2c(C)cc(C(=O)CN3CCC(C)CC3)c2C)cc1` gave Yeast superoxide 65.5*, LANA-H2A inh -0.8, GLD-1 TGE inh -0.1, MCL1 BIM primary -2.4, Bcl-xL primary 0.5, MEX-5 binding 2.1, Superoxide pick 104.3 and DHE counter 89.2.
For O=C(c1cccnc1)N1CCN(c2ccc(Cl)cc2)CC1 the results were Yeast superoxide 44.3*, LANA-H2A inh 0.0, GLD-1 TGE inh -9.6, MCL1 BIM primary -10.2, Bcl-xL primary -0.5, MEX-5 binding -0.4, Superoxide pick 111.3 and DHE counter 89.0.
For CCN1CCN(c2ccc(Cl)cc2NC(=O)c2ccc(-n3nc(C)cc3C)cc2)CC1 the results were Yeast superoxide 98.6, LANA-H2A inh -4.0, GLD-1 TGE inh -3.4, MCL1 BIM primary 2.1 and Bcl-xL primary 2.9.

Screening data (PubChem)
